Experimental data: PubChem BioAssay (NCATS)
Inconclusive results are not listed. Calls of active or inactive are those of the source. Calls follow the shape of the dose curve; as a rule, active = well fitted inhibition curve with a large enough effect; inconclusive = small, poorly fitted or top-dose-only effect; inactive = no such curve, though single readings can be large or run the other way.

target: Cytochrome P450 2C19 (Homo sapiens) (UniProt P33261); assay: qHTS Assay for Inhibitors and Substrates of Cytochrome P450 2C19 (AID 899); conditions: recombinant CYP2C19, luciferin-H EGE luminescence; series mostly up to 57.1 µM; also: nearly all actives have a fitted effect of over 60% in size
How it was run: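 Luminescent read-out of luciferin formed from Luciferin-H EGE (10uM, equal to KM). Enzyme 5nM in 50mM KPO4; compound added, 10 min at 37C, then NADPH regenerating system for 60 min at 37C. Full inhibition defined by 57uM ketoconazole.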
Potency is read from the fitted curve at half-maximal effect.

Cytochrome P450 2C19 (Homo sapiens), sequence (P33261 whole entry, looked up): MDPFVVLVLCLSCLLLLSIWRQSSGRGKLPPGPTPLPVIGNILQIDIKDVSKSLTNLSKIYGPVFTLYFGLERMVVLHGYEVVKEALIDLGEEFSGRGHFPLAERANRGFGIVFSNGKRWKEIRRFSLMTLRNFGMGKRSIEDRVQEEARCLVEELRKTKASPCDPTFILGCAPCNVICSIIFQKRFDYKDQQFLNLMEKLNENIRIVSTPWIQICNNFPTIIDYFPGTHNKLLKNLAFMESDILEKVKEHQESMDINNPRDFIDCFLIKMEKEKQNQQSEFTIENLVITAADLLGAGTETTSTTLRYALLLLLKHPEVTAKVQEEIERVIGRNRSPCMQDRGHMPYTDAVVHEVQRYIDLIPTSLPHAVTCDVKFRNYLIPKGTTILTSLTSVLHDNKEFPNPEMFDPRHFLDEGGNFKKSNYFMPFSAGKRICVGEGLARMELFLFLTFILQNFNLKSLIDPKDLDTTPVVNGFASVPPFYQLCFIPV

Potency, active:
COc1cc(/C=C\C(=O)CC(=O)/C=C\c2ccc(O)c(OC)c2)ccc1O 2510 nM

Potency, inactive:
NCCC[C@@H](CC(=O)N[C@@H]1CCNC[C@H]1C(=O)N[C@H](CC(=O)N[C@@H](CCC(=O)O)CC(=O)O)Cc1c[nH]c2ccccc12)NC(=O)C[C@H](CO)NC(=O)[C@@H]1CNCC[C@H]1N
CC(C)[C@@H](CC(=O)N[C@@H]1CCCC[C@H]1C(=O)N[C@H](CC(=O)N[C@@H](CCC(=O)O)CC(=O)O)Cc1ccccc1)NC(=O)C[C@H](CO)NC(=O)[C@@H]1CNCC[C@H]1N
CC(C)C[C@@H](CC(=O)N[C@@H](CCC(=O)O)CC(=O)O)NC(=O)[C@@H]1CNCC[C@H]1NC(=O)C[C@@H](NC(=O)C[C@H](Cc1c[nH]c2ccccc12)NC(=O)[C@@H]1CCCC[C@H]1N)C(C)C
CC(C)C[C@@H](CC(=O)N[C@@H](CCCN)CC(=O)N[C@@H]1CCCC[C@H]1C(=O)N[C@H](CC(=O)N[C@@H](CCC(=O)O)CC(=O)O)Cc1c[nH]c2ccccc12)NC(=O)[C@@H]1CCCC[C@H]1N
CC(C)C[C@@H](CC(=O)N[C@@H](CCC(=O)O)CC(=O)O)NC(=O)[C@@H]1CCCC[C@H]1NC(=O)C[C@H](CCCN)NC(=O)C[C@H](CO)NC(=O)[C@@H]1CCCC[C@H]1N
CC(C)[C@@H](CC(=O)N[C@@H]1CCNC[C@H]1C(=O)N[C@H](CC(=O)N[C@@H](CCC(=O)O)CC(=O)O)Cc1c[nH]c2ccccc12)NC(=O)C[C@H](Cc1c[nH]c2ccccc12)NC(=O)[C@@H]1CNCC[C@H]1N
CC(C)C[C@@H](CC(=O)N[C@@H](CCC(=O)O)CC(=O)O)NC(=O)[C@@H]1CNCC[C@H]1NC(=O)C[C@@H](NC(=O)C[C@H](Cc1c[nH]c2ccccc12)NC(=O)[C@@H]1CNCC[C@H]1N)C(C)C
NCCC[C@@H](CC(=O)N[C@@H]1CCNC[C@H]1C(=O)N[C@H](CC(=O)N[C@@H](CCC(=O)O)CC(=O)O)Cc1ccccc1)NC(=O)C[C@H](Cc1ccccc1)NC(=O)[C@@H]1CNCC[C@H]1N
CC(C)C[C@@H](CC(=O)N[C@@H](CCC(=O)O)CC(=O)O)NC(=O)[C@@H]1CCCC[C@H]1NC(=O)C[C@@H](NC(=O)C[C@H](CO)NC(=O)[C@@H]1CNCC[C@H]1N)C(C)C
CC(C)[C@@H](CC(=O)N[C@@H]1CCNC[C@H]1C(=O)N[C@H](CC(=O)N[C@@H](CCC(=O)O)CC(=O)O)Cc1ccccc1)NC(=O)C[C@H](CO)NC(=O)[C@@H]1CCCC[C@H]1N
NCCC[C@@H](CC(=O)N[C@@H]1CCNC[C@H]1C(=O)N[C@H](CC(=O)N[C@@H](CCC(=O)O)CC(=O)O)Cc1c[nH]c2ccccc12)NC(=O)C[C@H](CO)NC(=O)[C@@H]1CCCC[C@H]1N
NCCC[C@@H](CC(=O)N[C@@H]1CCCC[C@H]1C(=O)N[C@H](CC(=O)N[C@@H](CCC(=O)O)CC(=O)O)Cc1c[nH]c2ccccc12)NC(=O)C[C@H](CO)NC(=O)[C@@H]1CNCC[C@H]1N
CC(C)C[C@@H](CC(=O)N[C@@H](CCC(=O)O)CC(=O)O)NC(=O)[C@@H]1CCCC[C@H]1NC(=O)C[C@@H](NC(=O)C[C@H](CO)NC(=O)[C@@H]1CCCC[C@H]1N)C(C)C
CC(C)[C@@H](CC(=O)N[C@@H]1CCNC[C@H]1C(=O)N[C@H](CC(=O)N[C@@H](CCC(=O)O)CC(=O)O)Cc1c[nH]c2ccccc12)NC(=O)C[C@H](Cc1c[nH]c2ccccc12)NC(=O)[C@@H]1CCCC[C@H]1N
CC(C)C[C@@H](CC(=O)N[C@H](CC(=O)N[C@@H]1CCCC[C@H]1C(=O)N[C@H](CC(=O)N[C@@H](CCC(=O)O)CC(=O)O)CC(C)C)C(C)C)NC(=O)[C@@H]1CCCC[C@H]1N
